Bioassay records deposited in PubChem BioAssay by The Scripps Research Institute Molecular Screening Center.
The list is not random: actives were taken first. Their share in the collection is about 1.9%.
bovine MsrA act – bovine MsrA enzyme activators, primary screen, biochemical, absorbance, HTS | purified bovine MsrA, absorbance read-out | activation, % at 10.6 µM | Methionine sulfoxide reductase A (Bos taurus) | actives 0.3% (n = 360,000); in the data active = activation above about 7.5%;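 also: 0% = vehicle and 100% = reference activator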
PLC-gamma1 inh – PLC-gamma1 enzyme inhibitors, primary screen, biochemical, fluorescence, purified enzyme; 1-phosphatidylinositol 4,5-bisphosphate phosphodiesterase gamma-1 (Homo sapiens), P19174; actives 0.84% (n = 370,000); inhibition, % at 12.2 µM; fluorogenic substrate; in the data active = inhibition above about 9.5%
Target sequence (P19174 whole entry, looked up): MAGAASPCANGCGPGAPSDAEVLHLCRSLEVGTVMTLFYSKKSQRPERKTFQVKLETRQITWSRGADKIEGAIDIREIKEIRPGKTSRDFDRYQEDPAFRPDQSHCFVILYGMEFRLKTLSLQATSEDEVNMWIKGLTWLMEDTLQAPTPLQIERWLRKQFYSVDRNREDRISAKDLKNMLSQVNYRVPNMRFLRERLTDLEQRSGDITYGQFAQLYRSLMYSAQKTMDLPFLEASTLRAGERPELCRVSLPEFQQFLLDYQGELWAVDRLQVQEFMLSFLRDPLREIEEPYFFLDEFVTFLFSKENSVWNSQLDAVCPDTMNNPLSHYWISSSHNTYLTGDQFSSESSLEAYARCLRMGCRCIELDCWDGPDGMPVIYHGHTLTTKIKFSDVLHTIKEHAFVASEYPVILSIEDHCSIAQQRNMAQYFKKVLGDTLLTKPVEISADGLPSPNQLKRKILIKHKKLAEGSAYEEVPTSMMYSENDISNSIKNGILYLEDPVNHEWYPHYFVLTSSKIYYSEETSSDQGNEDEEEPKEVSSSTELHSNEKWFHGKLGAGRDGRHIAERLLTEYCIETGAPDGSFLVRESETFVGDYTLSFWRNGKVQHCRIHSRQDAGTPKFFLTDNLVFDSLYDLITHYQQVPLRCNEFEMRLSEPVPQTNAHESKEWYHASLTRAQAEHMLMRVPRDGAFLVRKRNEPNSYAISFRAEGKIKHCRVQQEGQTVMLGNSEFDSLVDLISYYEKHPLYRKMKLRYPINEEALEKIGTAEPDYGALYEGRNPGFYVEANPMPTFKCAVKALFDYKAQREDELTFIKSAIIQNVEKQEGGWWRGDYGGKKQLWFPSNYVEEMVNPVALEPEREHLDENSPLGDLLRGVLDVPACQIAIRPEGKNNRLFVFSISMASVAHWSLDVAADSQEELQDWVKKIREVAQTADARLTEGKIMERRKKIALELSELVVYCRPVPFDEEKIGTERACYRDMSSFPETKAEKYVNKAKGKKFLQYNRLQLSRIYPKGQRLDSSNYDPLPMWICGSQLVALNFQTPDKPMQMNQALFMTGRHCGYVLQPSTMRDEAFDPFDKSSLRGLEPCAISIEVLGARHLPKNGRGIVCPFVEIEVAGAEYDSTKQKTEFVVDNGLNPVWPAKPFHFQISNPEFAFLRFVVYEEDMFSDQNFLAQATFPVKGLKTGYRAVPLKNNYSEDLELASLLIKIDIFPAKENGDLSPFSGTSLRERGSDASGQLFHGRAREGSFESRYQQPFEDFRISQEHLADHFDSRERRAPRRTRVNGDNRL
PLC-beta3 inh – human PLC-beta3 inhibitors, primary screen, biochemical, fluorescence | 1-phosphatidylinositol 4,5-bisphosphate phosphodiesterase beta-3 (Homo sapiens), Q01970 | Purified PLC-beta3, fluorogenic substrate | inhibition, % at 12.2 µM | actives 0.18% (n = 370,000) | AID 720704, 2013; in the data active = inhibition above about 11%;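 also: 0% = median of compound wells on plate and 100% = full blocker control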
MsrA inhibitor – bovine MsrA enzyme inhibitors, primary screen, biochemical, absorbance, HTS; Methionine sulfoxide reductase A (Bos taurus); purified bovine MsrA, absorbance read-out; inhibition, % at 15.5 µM; actives 0.75% (n = 360,000); AID 651718, 2012; in the data active = inhibition above about 4.5%;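 also: 0% = vehicle wells with enzyme and 100% = reference inhibitor wells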
MsrA activ conf – bovine MsrA activators, retest, confirmation, biochemical, absorbance, HTS; purified bovine MsrA, absorbance read-out; shares compounds with bovine MsrA act; AID 602270, 2012; activation, % at 10.6 µM; actives 12% (n = 1,000); in the data active = activation above about 4%;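 also: enzyme coupled to thioredoxin and thioredoxin reductase with NADPH; 0% = vehicle wells and 100% = reference activator wells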
Active calls of the source: *.

Results for COc1ccc(N2CCN(C3CCN(S(=O)(=O)c4ccc(F)cc4)CC3)CC2)cc1 ?
bovine MsrA act: 9.5*; PLC-gamma1 inh: 1; PLC-beta3 inh: 1; MsrA inhibitor: 0; MsrA activ conf: -4

Results for Cc1cccc(N2CCN(C3=NC(=O)C(=C4CCCCC4)S3)CC2)c1 ?
bovine MsrA act: 8.0*; PLC-gamma1 inh: -3; PLC-beta3 inh: -1; MsrA inhibitor: 1; MsrA activ conf: 0

How did CCCNC(=O)c1cc(C2CCCN(C(=O)C3CC3)C2)on1 (stereo unspecified) do in these assays?
bovine MsrA act: -2; PLC-gamma1 inh: 1; PLC-beta3 inh: 5; MsrA inhibitor: -1

Results for CN(C)S(=O)(=O)c1cccc(-n2sc3ccccc3c2=O)c1 ?
bovine MsrA act: 7.7*; PLC-gamma1 inh: -1; PLC-beta3 inh: 0; MsrA inhibitor: -1; MsrA activ conf: 8.9*

What do the screens show for `O=C(NC1CC1)C1=C[C@@H](c2ccc(C(F)(F)F)cc2)C[C@@H](OCc2ccc(CO)cc2)O1`?
bovine MsrA act: 8.1*; PLC-gamma1 inh: -5; PLC-beta3 inh: -3; MsrA inhibitor: 1; MsrA activ conf: 3

What do the screens show for `CCN(CCCNC(=O)CCn1c(=S)[nH]c2cc3c(cc2c1=O)OCO3)c1cccc(C)c1`?
bovine MsrA act: 8.1*; PLC-gamma1 inh: 2; PLC-beta3 inh: -9; MsrA inhibitor: 0; MsrA activ conf: -2

How did COc1ccc(/C=C/C(=O)c2ccc[nH]2)c(OC)c1OC do in these assays?
bovine MsrA act: -2; PLC-gamma1 inh: -27; PLC-beta3 inh: -43; MsrA inhibitor: 4.6*

How did Cc1ccccc1C(=O)NCCCCc1ccccc1 do in these assays?
bovine MsrA act: 8.7*; PLC-gamma1 inh: 5; PLC-beta3 inh: 4; MsrA inhibitor: 0; MsrA activ conf: 2

Results for CCC(c1nnnn1C(C)(C)C)N1CCN(C2CCCC2)CC1 (stereo unspecified) ?
bovine MsrA act: 8.1*; PLC-gamma1 inh: 4; PLC-beta3 inh: 6; MsrA inhibitor: 0; MsrA activ conf: -1

Results for CCc1nnc(N/N=C/c2c(C)[nH]c3ccccc23)n1N ?
bovine MsrA act: 7; PLC-gamma1 inh: 10*; PLC-beta3 inh: 10; MsrA inhibitor: 2

How did Cc1cc(C(O)c2ncc(-c3ccccc3)[nH]2)ccc1F (stereo unspecified) do in these assays?
bovine MsrA act: 1

Results for N#C/C(=C\c1ccncc1)c1nc2ccccc2o1 ?
bovine MsrA act: -2; PLC-gamma1 inh: -139; PLC-beta3 inh: -183; MsrA inhibitor: -2

What do the screens show for `CCOC(=O)Nc1sc2nc(C)cc(C)c2c1-n1cccc1`?
bovine MsrA act: -3; PLC-gamma1 inh: 0; PLC-beta3 inh: 0; MsrA inhibitor: 0

What do the screens show for `CC(C)C[C@H]1COc2cc(N3CC[C@@H](O)C3)ccc2S(=O)(=O)N1`?
bovine MsrA act: 9.9*; PLC-gamma1 inh: 8; PLC-beta3 inh: -5; MsrA inhibitor: 0; MsrA activ conf: 0

Results for Cc1cccc(NC(=O)c2cc(S(=O)(=O)N3CCCCC3)ccc2Cl)n1 ?
bovine MsrA act: 12*; PLC-gamma1 inh: 1; PLC-beta3 inh: -2; MsrA inhibitor: 0; MsrA activ conf: -1

What do the screens show for `Cc1cc(C)cc(NC(=O)NC2CCN(S(=O)(=O)c3ccc(F)cc3)CC2)c1`?
PLC-gamma1 inh: 5; PLC-beta3 inh: 2

What do the screens show for `CC[C@H](C)[C@@H](C(=O)NCCCCCCCCCCC(=O)N1CCNCC1)n1cc(CCCCN=C(N)N)nn1`?
bovine MsrA act: 9.3*; PLC-gamma1 inh: 2; PLC-beta3 inh: 2; MsrA inhibitor: 0; MsrA activ conf: 0

Results for CCCS(=O)(=O)N1CCCC(C(=O)N2CCC(Cc3ccccc3)CC2)C1 (stereo unspecified) ?
bovine MsrA act: 7.7*; PLC-gamma1 inh: -1; PLC-beta3 inh: 3; MsrA inhibitor: -1; MsrA activ conf: 0

How did Cc1noc(C)c1NC(=O)Nc1ccc2c(c1)CC(=O)N([C@@H](C)CO)C[C@@H](C)[C@@H](CN(C)C(=O)Nc1cccc3ccccc13)O2 do in these assays?
bovine MsrA act: -6; PLC-gamma1 inh: -23; PLC-beta3 inh: -32; MsrA inhibitor: 0

What do the screens show for `O=C(O)c1cccc(-n2sc3ccccc3c2=O)c1`?
bovine MsrA act: 17*; PLC-gamma1 inh: -3; PLC-beta3 inh: -2; MsrA inhibitor: 2

Results for CC1=C(C#N)C(Nc2ccc(Cl)cn2)(C(F)(F)F)C(=O)N1 (stereo unspecified) ?
bovine MsrA act: 10*; PLC-gamma1 inh: 1; PLC-beta3 inh: -1; MsrA inhibitor: 0; MsrA activ conf: -1

How did COc1ccc(S[C@]2(C(=O)N3CCOCC3)CC(=O)N(C(=O)c3ccccc3)[C@@H]2c2ccc(OC)cc2)cc1 do in these assays?
PLC-gamma1 inh: 0; PLC-beta3 inh: 0

Results for O=C(NCCc1ccc(Cl)cc1)C12CC3CC(CC(O)(C3)C1)C2 ?
bovine MsrA act: 9.2*; PLC-gamma1 inh: -2; PLC-beta3 inh: -7; MsrA inhibitor: 0; MsrA activ conf: -3

How did COc1cc(NC(=O)CN2CCN(C(=O)c3ccco3)CC2)c(C)cc1[N+](=O)[O-] do in these assays?
bovine MsrA act: -1; PLC-gamma1 inh: 4; PLC-beta3 inh: -3; MsrA inhibitor: 1

What do the screens show for `Cc1nnc(Sc2c(N)n(C)c(=O)[nH]c2=O)s1`?
bovine MsrA act: 11*; PLC-gamma1 inh: 3; PLC-beta3 inh: 4; MsrA inhibitor: -1; MsrA activ conf: -2

How did CCCN1CCN(C(=O)CS(=O)(=O)Cc2nc(-c3cccc(OC)c3)oc2C)CC1 do in these assays?
bovine MsrA act: 9.3*; PLC-gamma1 inh: 2; PLC-beta3 inh: -8; MsrA inhibitor: -1; MsrA activ conf: -2

Results for NC1=NC(=O)C(=Cc2ccccc2)S1 ?
bovine MsrA act: -11; PLC-gamma1 inh: 6; PLC-beta3 inh: 2; MsrA inhibitor: 4

How did COc1cc(NC(=O)c2cc(-c3cc(F)ccc3OC(C)C)n[nH]2)cc(OC)c1OC do in these assays?
bovine MsrA act: 9.4*; PLC-gamma1 inh: -1; PLC-beta3 inh: -3; MsrA inhibitor: 0; MsrA activ conf: -1

Results for O=C(NCc1ccccc1Cl)[C@H]1CCCN1C(=O)[C@H]1CCCN1C(=O)c1ccccc1 ?
bovine MsrA act: 0; PLC-gamma1 inh: 0; PLC-beta3 inh: 1; MsrA inhibitor: -1
